Bioassay records from PubChem BioAssay.
hgDAF-12 ag: activates the H. glycines DAF-12 receptor ligand-binding domain; 1.8% of 370,000 active; activation, % at 6.8 µM; AID 687014; HEK293 GAL4-hgDAF12 UAS-luciferase reporter, agonist luminescence; normalized to butyrate control;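 active means activation above a cutoff set at the mean of all screened compounds plus 3 SD, cut at about 10% in these data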;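 further: 0% = DMSO wells and 100% = sodium butyrate wells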
ssDAF12 agonist: activators of S. stercoralis DAF-12 nuclear receptor; 1% of 370,000 active; activation, % at 6.8 µM; HEK293 ssDAF-12/GRIP1 lit1-tk-luc reporter, luminescence; % of 3 µM dafachronic acid response; AID 652126;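 active means activation above the mean over all tested compounds plus 3 SD, cut at about 0.9% in these data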;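 further: 0% = DMSO-only wells and 100% = 3 µM delta7-dafachronic acid wells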
hcDAF-12 act: H. contortus DAF-12 activation, primary screen. HEK293 hcDAF-12 lit1-tk-luc reporter, luminescence; 0% DMSO, 100% Δ7-dafachronic acid. AID 652067. 1.4% of 370,000 active. activation, % at 6.8 µM;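 active means activation above the mean of all tested compounds plus 3 SD, cut at about 5.5% in these data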;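 further: 100% = response to 3 µM Δ7-dafachronic acid high control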
DAX1 inh-1: NR0B1 (DAX1) inhibition; HEK293 Gal4-DAX1 luciferase reporter, luminescence; 0.99% of 340,000 active; inhibition, % at 6.75 µM;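 active means inhibition above the mean over all tested compounds plus 3 SD, cut at about 4.2% in these data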;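 further: 0% = DAX1-transfected cells with DMSO and 100% = empty-vector control cells with DMSO; inhibition shows as a rise in luminescence from relieved DAX1 repression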
Target sequence (P51843 207-470 limits assumed): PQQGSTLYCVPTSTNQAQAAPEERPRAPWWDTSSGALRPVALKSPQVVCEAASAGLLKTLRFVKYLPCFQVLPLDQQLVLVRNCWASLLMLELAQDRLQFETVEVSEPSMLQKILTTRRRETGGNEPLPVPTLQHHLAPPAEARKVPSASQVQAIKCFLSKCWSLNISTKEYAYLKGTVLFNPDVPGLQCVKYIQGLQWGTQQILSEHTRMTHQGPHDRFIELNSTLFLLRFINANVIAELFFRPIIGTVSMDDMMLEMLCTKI
DAX1 inh-2: DAX1 (NR0B1) inhibition, primary screen | HEK293T StAR-luciferase reporter, SF-1/DAX-1 repression relief | inhibition, % at 6.8 µM | 1.1% of 370,000 active | AID 652010;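 active means inhibition above the mean over all tested compounds plus 3 SD, cut at about 3.6% in these data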;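 further: 0% = DAX-1 cells with DMSO and 100% = cells lacking DAX-1 with DMSO; higher inhibition means more luminescence from relief of DAX-1 repression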
The depositor's hits bear a star; / = no result shown. This is a sample that favours compounds with a hit; in the whole collection about 4.1% have one here.

SMILES	hgDAF-12 ag	ssDAF12 agonist	hcDAF-12 act	DAX1 inh-1	DAX1 inh-2
OC(CN1CCOCC1)Cn1c2ccccc2c2ccccc21 (stereo not drawn)	0	0	-2	-1	0
C[C@H]1CN([C@@H](C)CO)C(=O)Cc2cc(NS(=O)(=O)c3cn(C)cn3)ccc2O[C@@H]1CN(C)C(=O)Nc1ccc(F)cc1	1	-2	0	0	1
c1ccc(SCCOCCN2CCc3ccccc3C2)cc1	3	-1	6.3*	0	1
CN(CCc1ccccc1)C1CCCN(C(=O)Cn2cccn2)C1 (stereo not drawn)	2	-1	0	3	0
Cc1ccc2c(nc3s/c(=C/c4cccs4)c(=O)n32)c1C	4	0	6.2*	2	0
CS(=O)(=O)NNC(=O)c1csc(Cc2c(Cl)sc3ccc(Cl)cc23)n1	1	-1	-1	4.6*	0
CC1=C(C(=O)OC(C)C)[C@@H](c2ccc(C)o2)NC(=O)N1	-2	-2	-1	1	0
Cc1[nH]n(-c2ccccc2)c(=O)c1C(c1cccc([N+](=O)[O-])c1)c1c(C)[nH]n(-c2ccccc2)c1=O	3	1	6.7*	0	0
C=CC[C@]12C=C(OC)C(=O)C=C1O[C@@H](c1ccc3c(c1)OCO3)[C@H]2C	-1	-2	-3	0	0
O=C(NC(c1ccccc1)c1ccccc1)c1ccc(=O)[nH]n1	0	0	-2	/	0
CC(=O)c1c(C(C)=O)c(C)n(NC(=O)c2ccncc2)c1C	-1	-1	0	5.7*	-1
O=c1cc(N2CCc3ccccc32)[nH]c(=O)n1-c1ccc(Br)cc1	-1	-1	5.8*	-1	1
CC(/C=N/NC(=O)c1cccs1)=C\c1ccco1	12*	-1	2	0	3
O=c1[nH][nH]cc1C=Nc1ccc(Oc2ccccc2)cc1	1	6.9*	-2	0	0
c1ccc(CN2CCN(c3cnc4ccccc4n3)CC2)cc1	5	-1	2	2	-1
CCCC(=O)Nc1ccc(Oc2ccc(NC(=O)CCC)cc2)cc1	-1	-2	0	1	0
Cc1ccc(-c2cc(-c3ccccc3)nc(Cl)n2)cc1	3	0	6.0*	-1	1
COc1ccc(/C=N/n2cncn2)cc1Cn1nc(C)c([N+](=O)[O-])c1C	/	/	/	0	/
N#C/C(=C\c1ccc2c(c1)OCO2)C(N)=S	-2	0	0	/	0
O=S(=O)(Nc1cccc2ccccc12)c1cccs1	0	-1	6.1*	1	0
Cc1c(C(=O)NNc2c(Cl)cccc2Cl)n(C)oc1=O	-2	-1	-2	6.2*	1
Cc1ccc(NC(=O)c2cc(Cl)nc3ccccc23)cc1	1	-1	2	0	0
O=C(CSc1cn(CC(=O)N2CCOCC2)c2ccccc12)N1CCOCC1	1	0	2	1	0
CC(C)Oc1ccc(C2NC(=O)c3ccccc3O2)cc1 (stereo not drawn)	-1	0	0	4.4*	0
O=C(CSc1nc2ccc(Cl)cc2[nH]1)Nc1ccc2[nH]c(=O)[nH]c2c1	0	1.0*	3	0	1
SMILES	hgDAF-12 ag	ssDAF12 agonist	hcDAF-12 act	DAX1 inh-1	DAX1 inh-2
CCN(CC)CC(O)CN1C(=O)NC(C)(C)C1=O (stereo not drawn)	1	-1	-2	4.3*	-1
COc1ccc2c(C)cc(SCC(=O)c3ccc4c(c3)OCO4)nc2c1	5	3.4*	4	-1	0
O=C(Nc1ccc(F)c([N+](=O)[O-])c1)c1ccc2c(c1)OCCO2	7	-1	0	-1	0
O=[N+]([O-])c1ccc(CN2CCN(c3ccc4ccccc4n3)CC2)cc1	0	-2	-2	1	-2
CC(=O)Nc1ccc(N=Nc2ccc(O)cc2)cc1	12*	0	4	2	2
NS(=O)(=O)c1cccc(NC(=O)c2cc(=O)c3ccccc3o2)c1	5	-1	2	4.8*	0
O=C(NCCc1c[nH]c2ccccc12)c1cc(S(=O)(=O)N2CCCCC2)ccc1N1CCOCC1	1	1.9*	2	-1	0
Cc1c(/C=C/C(=O)c2ccccc2O)cnn1C	13*	0	4	4.5*	3
COc1ccc2c(c1)N[C@@](CCN1C(=O)c3ccccc3C1=O)(c1[nH]c3ccccc3c1CCN1C(=O)c3ccccc3C1=O)C2=O	-4	-1	-1	/	/
Cc1ccc2cc(F)c(F)c(F)c2n1	7	1.5*	2	/	1
COc1ccc(C2/C=C\CN(C(=O)OCC3c4ccccc4-c4ccccc43)CC(=O)N2Cc2cccc(F)c2)cc1 (stereo not drawn)	-1	-2	-1	-1	3.7*
COc1ccc(NC(=O)C[C@@H]2C(=O)N(Cc3ccccc3)CC2(C)C)cc1	0	-1	2	0	0
COc1ccc(Nc2nc(C)c3ccccc3n2)cc1	10	1.1*	6.5*	3	1
Cn1cncc1C#Cc1c(C=O)n(C)c2ccccc12	-3	-1	-2	0	1
Cc1cc(=O)n2nc(N3CCCC(C(=O)Nc4cccc(C)c4C)C3)sc2n1 (stereo not drawn)	-3	0	1	/	0
CCn1c(COc2ccc(C)cc2)nnc1SCC(=O)c1ccc(-c2ccccc2)cc1	1	-1	-4	/	-3
CCc1ccc(Nc2ncc3c(n2)CC(C)CC3=O)cc1 (stereo not drawn)	10	0	1	1	3.8*
OC(C#CCCN1CCCCC1)(c1ccccc1)C1CCCCC1 (stereo not drawn)	-2	-1	1	5.0*	0
CCC(=O)Nc1cccc(-c2nnc(-c3cccc(NC(=O)CC)c3)o2)c1	-3	-2	0	-1	-1
Cc1c(N2C(=O)c3ccc4c5c(ccc(c35)C2=O)CC4)c(=O)n(-c2ccccc2)n1C	/	/	/	0	/
O=C1COc2ccc(C(=O)COC(=O)c3ccc4ccccc4n3)cc2N1	2	0.9*	4	1	-1
CC1(C)OC(=O)C(=NNc2ccccc2)C(=O)O1	-1	0	-1	0	-1
c1ccn2c(c1)nc1c2nc2ccccn21	13*	1.1*	1	3	2
Cn1c(CN2CCN(c3cccc(Cl)c3)CC2)nc2ccccc21	0	-1	5.8*	-1	-1
O=C(NNC(=S)NC(=O)c1ccccc1)c1ccc(O)cc1	1	-1	1	0	0
